Compounds with a hit are over-represented: about 1.6% of the library has one in this group of screens.
PG9 Ab binder = small molecules binding HIV-1 gp120 antibody PG9; TR-FRET gp120-PG9 antibody binding; inhibition, % at 6.7 µM; 0.43% of 360,000 active; in the data active means inhibition above about 8.5%
GC-B act = GC-B (human) receptor activation. activation, % at 10 µM. 0.11% of 370,000 active. HEK293-GC-B cells, CNP EC30, cGMP TR-FRET; 0% at EC30 CNP, 100% saturating CNP;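 active means activation at 10 µM reaching about 35% in either raw or pattern-adjusted values, limit read from the data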
GC-A act = GC-A (human) enzyme activation; P16066; HEK293 GC-A cells, cGMP TR-FRET, EC30 ANP; 0% at EC30 ANP, 100% saturating ANP; activation, % at 10 µM; 0.14% of 370,000 active; in the data active means activation above about 40%
V-ATPase pH = yeast V-ATPase proton transport regulation by pHLuorin; S. cerevisiae, pHLuorin cytosolic pH fluorescence; response, % at 10 µM; 0.37% of 350,000 active; in the data active means response mostly above about 7.3%, no sharp cut-off; inactive means mostly below about 5.4%; further: actives read high
Rev-erbA mod = Rev-erb alpha (human) modulation. Rev-erbα–FITC-DNA binding, fluorescence polarization, 90 min. activity, % at 10 µM. 0.79% of 370,000 active. AID 1259318;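 active means activity above about 14%, limit read from the data; passing the limit was not always enough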;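 further: 0% = DMSO wells with 35 nM protein and 100% = DMSO wells with 750 nM protein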
Target sequence (P20393 whole entry, looked up): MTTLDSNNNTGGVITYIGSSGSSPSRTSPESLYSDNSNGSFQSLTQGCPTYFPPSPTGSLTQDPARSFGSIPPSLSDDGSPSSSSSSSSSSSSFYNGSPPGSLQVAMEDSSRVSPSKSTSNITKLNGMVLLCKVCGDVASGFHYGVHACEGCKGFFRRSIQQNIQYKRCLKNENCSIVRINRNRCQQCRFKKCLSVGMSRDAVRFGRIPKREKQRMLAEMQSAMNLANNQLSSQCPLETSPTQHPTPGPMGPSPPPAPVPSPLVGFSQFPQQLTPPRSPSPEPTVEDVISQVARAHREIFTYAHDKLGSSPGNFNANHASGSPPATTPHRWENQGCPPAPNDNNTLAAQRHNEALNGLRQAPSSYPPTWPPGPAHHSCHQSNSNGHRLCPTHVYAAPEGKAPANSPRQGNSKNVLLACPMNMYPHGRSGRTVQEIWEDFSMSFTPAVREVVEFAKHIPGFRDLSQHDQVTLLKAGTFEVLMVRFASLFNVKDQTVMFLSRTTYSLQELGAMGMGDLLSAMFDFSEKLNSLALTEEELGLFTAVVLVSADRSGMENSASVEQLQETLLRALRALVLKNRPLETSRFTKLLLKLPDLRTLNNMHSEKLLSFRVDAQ
VATPase regulator = regulators of yeast V-ATPase proton transport. shares compounds with V-ATPase pH. S. cerevisiae pHLuorin cytosolic pH. response, % at 10 µM. 2% of 980 active; in the data active means response above about 24%;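 further: plate controls were vehicle wells for no effect and positive control wells for full effect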
Starred values were filed as active, the others as inactive; . = no result shown.

SMILES	PG9 Ab binder	GC-B act	GC-A act	V-ATPase pH	Rev-erbA mod	VATPase regulator
O=C(/C=C/c1ccccc1)NCCS(=O)(=O)N1CCN(c2ccccc2)CC1	0.0	-11.0	-11.4	6.5*	-3.5	1.2
CC(C)CC(O)(CC(C)C)c1cn(C(=O)N(c2ccccc2)c2ccccc2)nn1	.	0.7	-0.7	.	0.0	.
C/C(=N\Nc1ccccn1)c1cccs1	-1.8	-8.4	-5.1	20.7*	3.2	3.1
C=CCN(C)C(C#CCCCC)c1ccccc1 (stereo unspecified)	.	-6.9	-6.3	.	1.2	.
Cc1cc(C)n(CC(=O)Nc2ccccc2)n1	-0.5	-5.4	1.1	10.7*	3.3	3.3
Cc1sc(NC(=O)Cc2ccc3c(c2)OCO3)nc1-c1ccc2c(c1)CCN2C(=O)c1ccc(F)cc1	-2.1	4.8	4.7	10.6*	2.7	-0.9
CCOC(=O)[C@]12CCCCC/C=C\1N(Cc1ccc(OC)cc1)C(=O)[C@H]2CC(=O)NCCc1ccccc1OC	.	-3.8	-3.6	.	-3.7	.
CC(=O)Nc1sc(C)c(C)c1C(=O)OCC(=O)NCc1ccccc1	2.0	0.3	0.5	-2.9	2.8	.
CCCCNC(=S)Nc1ccc(-c2nc3ccc(C)cc3s2)cc1	-1.2	3.4	3.2	6.4	3.7	.
COc1ccc(-c2cc(C(=O)N3CCN(c4ccccc4)CC3)no2)cc1	-0.9	9.7	-0.3	1.6	-5.6	.
C=C(C)CSc1nnc(-c2ccc(OC)c(OC)c2)n1N	0.5	7.2	-2.1	8.7*	1.2	0.8
CCOc1ccc(-n2c(SCC(=O)Nc3ccccc3-c3ccccc3)nnc2-c2ccncc2)cc1	.	-0.8	-9.3	.	12.5	.
COc1ccc(/C=C2\C(=O)NCC(=O)N2C)cc1	0.4	1.8	-2.1	252.9*	1.5	6.5
O=C(Nc1c(Cl)cccc1Cl)c1ccc(-c2ccccc2)cc1	-4.7	5.1	1.3	0.4	-1.4	.
CC(c1ccccc1)n1cc(C(=O)N2CCCN(Cc3ccccc3)CC2)nn1 (stereo unspecified)	.	-5.3	-2.0	.	-2.9	.
C[C@H]1CCCN1c1ccc2c(c1)OCCCN(C1CC1)S2(=O)=O	.	1.5	-1.2	.	-2.9	.
CCOc1ccc(C2C(C#N)=C(N)SC(N)=C2C#N)c(OCC)c1	0.7	2.0	2.6	12.2*	-3.0	7.7
COC(=O)C[C@@H]1CC[C@H]2[C@@H](COc3ccc(NC(=O)c4ccc(C(F)(F)F)cc4)cc3C(=O)N2C)O1	.	5.9	2.1	.	-6.3	.
CNC(=O)[C@@H]1CC=C[C@@H]2CCN(c3ccccc3)C(=O)[C@@H]21	.	-1.7	1.0	.	-1.2	.
O=C(NC1CCC1)c1ccc(C#Cc2cccc(F)c2)cn1	.	-0.1	5.5	.	-1.4	.
Cc1ccc(-c2nn3nnnc3c3ccccc23)cc1C	-11.0	-19.3	-14.4	7.7*	13.4	-1.9
O=c1c2ccccc2sn1-c1cccc(Cl)c1	2.1	-2.0	7.0	-0.8	2.8	16.6
CCCn1c(/C=C/c2ccccc2)nc2ccccc21	1.3	-3.2	0.5	4.0	-0.1	.
CC1=NN(c2ccccc2)C(=O)/C1=C/N(C)C	0.7	0.7	-0.8	-0.2	1.0	.
C/C(=C/c1ccccc1)C(=O)N1CCC(C)CC1	0.0	5.9	-4.6	11.2*	-6.7	-1.8
SMILES	PG9 Ab binder	GC-B act	GC-A act	V-ATPase pH	Rev-erbA mod	VATPase regulator
COCCn1c(SCC(=O)Nc2cc(C)on2)nc2ccccc2c1=O	-0.6	3.6	0.8	0.2	2.2	.
Cc1n[nH]c(=S)n1-c1ccc(Cl)cc1	0.6	-1.5	2.1	-1.8	4.0	-2.2
O=C(Nc1ccccc1OC(=O)c1ccccc1)c1ccccc1	0.4	-5.1	-6.0	14.6*	-8.7	4.2
NNc1nc2c(-c3cccc(C(F)(F)F)c3)nnn2c2ccccc12	-0.6	6.5	-5.0	-6.5	0.7	.
CSCCCNC(=O)c1oc(=O)c2ccccc2c1-c1ccc(C)cc1	.	-4.6	-21.2	.	-0.1	.
O=C(Nc1cccc(Cl)c1)O[C@@H]1CC[C@@]23CCCN2C(=O)CCC[C@H]3C1	.	-1.8	-1.0	.	-3.8	.
CCC(C)NCCOCCOc1ccc(C)cc1Br (stereo unspecified)	-1.7	-8.6	2.1	35.8*	2.7	0.9
C=CCOC/C=C/C#CCN(Cc1ccc(OC)cc1OC)C(=O)Nc1ccccc1	.	-0.1	-1.6	.	6.2	.
CCNC(=S)NC1CC2CCCC(C1)N2Cc1ccc(C)cc1 (stereo unspecified)	-0.8	-2.1	2.5	6.3*	-5.3	2.3
CC(C)c1ccc(Nc2c([N+](=O)[O-])c(=O)n(C)c3ccccc23)cc1	-3.1	-2.9	1.9	-4.0	17.1	.
C[C@H](c1ccccc1)n1nnc(COCc2ccccc2)c1C#CCOCc1ccccc1	-0.8	-1.9	-7.2	9.9*	-0.4	1.1
Cc1csc2c(SCC(=O)NNC(=O)C(Cl)Cl)ncnc12	-0.7	-2.7	-3.5	12.0*	-3.8	-4.4
CCOc1ccccc1NC(=O)NNC(=O)c1ccc2ccccc2c1	-2.3	-4.3	-3.0	12.9*	3.0	2.1
Cc1ccc(C(=O)C2CCOC(C)(C)C2)cc1 (stereo unspecified)	0.1	7.2	0.7	11.8*	0.2	-2.3
Cc1ccc(CN2CC(N3CCN(CCO)CC3)CS2(=O)=O)cc1 (stereo unspecified)	-0.7	-4.8	1.7	.	3.1	.
Cc1nn(-c2ccccc2)c(Cl)c1/C=C1\C(=O)N(C)C(=S)N1C	-0.7	0.8	11.4	47.2*	2.3	1.7
O=C(O)c1ccc(-c2nnc(-c3ccc([N+](=O)[O-])cc3)o2)cc1	0.2	2.1	0.9	9.4*	2.9	2.5
O=C(c1ccccc1C(F)(F)F)N1CCC(Oc2cccnc2)CC1	.	2.4	4.3	.	-4.6	.
CC1Nc2nc(NC(=O)C(C)(C)C)[nH]c(=O)c2N(C)C1C (stereo unspecified)	-0.4	3.0	-1.9	12.4*	-4.9	-0.5
Cc1nc(C(=O)Nc2ccc(Cl)cc2)sc1C1(C)CC(c2cccc([N+](=O)[O-])c2)=NO1 (stereo unspecified)	-2.7	3.0	-1.4	10.0*	0.2	-4.0
Cc1cc(C)c(C(=O)COC(=O)C2CCN(c3ccc(C(F)(F)F)cn3)CC2)c(C)c1	-0.8	-3.8	-1.3	8.6*	-3.6	-0.1
O=C(CSc1n[nH]c(=O)[nH]c1=O)Nc1c(Cl)cc(Cl)cc1Cl	-3.3	0.0	-3.6	12.6*	-7.1	-0.7

Compound activity as filed in PubChem BioAssay.
